# Reference: the supplement of paper PMC6555819
# Tested on: PPARa:RXRa (NR concentration 270 nM, RXRa partner concentration 90 nM)
# Experiment: PBM binding z-score (relative to random genomic background probes); higher = stronger binding; sequences stand for … in GC…GCGATTGACAGCGTAGAATGAAGG
# Method in brief: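 Antibodies against each partner of ligand-free nuclear receptor dimers (one per run) detected binding on custom Agilent 4×180K protein-binding microarrays after 1 h incubation. The double-stranded probes had 34-nt variable regions carrying direct-repeat seeds, single-nucleotide variants, half-site ablations and random human genomic background sequences. Binding z-scores, from regression-normalized fluorescence, use the random background probes as reference.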
row,Sequence,PBM binding z-score
1,TCATATAGGTAACCAGGTGAAAGTCCGTAAGTTA,2.95
2,TGAATGAGGCTATAAGATCAGGGAACGTTGCAAA,-0.176
3,CCGACTGGGCCAAGGTTACCATAACGCACAGCCA,1.01
4,AGAATGAGGTTATTAAGGTCAGGGAATTGCGGTC,4.4
5,CCTTACGAGTCACGAGGTTATAGCACGACGAGCG,1.84
6,GCTATTAGTTGAAAGGGCCACCGAATGATTCTCG,0.401
7,GCTATTAGTTGAAAGGGCAACCGCATGATTCTCG,2.31
8,CCTGCTTGGTCATGGTCAGCTAATCTACAGTATG,-0.334
9,CAAACTAGGTCACAGAGTTCAAAGTCCGTGCGTA,6.05
10,CGTCAAAGTTCACGGTAACGTAACAGAAAGCAGC,5.42
11,ATCTCTAGGTAAAGATAATTCAGTGAATGCAAAT,0.312
12,GGAACAAGGGCATTCGAGTTGATAGCATGGCGAT,1.16
13,CCTACTGGGGCATAAGGTTACCATAAGCCAGCCC,2.47
14,GATACAGGGTCAAGGCCAGAGCACGCGTATTGAT,5.48
15,CCTAGTTGGTCAAGGTCACTCACGCTATAGGTAC,3.67
16,TAGCCTGGGTCATTGGGCCAGTATAGTACGCATC,4.11
17,ATCTCTAGTTAAAAGTTCAGTGAATCCCGAGGAT,1.64
18,TCTGCTAGGTCAGTGGGTCAGCTAACGAGCTGCC,3.41
19,CCTTACGGGTCACGAGGTTTTAGCACGACGAGCG,5.72
20,GCTTACGGGTCAAAGGCTATAGCATGAATAGAAT,6.01
21,AGAATGAGGTTATTAAGTTCAGGGAATTGCGGTC,3.11
22,ACAGACAGGTGATGAAGGTAACTCCGGCTATCAT,0.23
